How the values were obtained:
Assay in all cases: PBM binding z-score (relative to random genomic background probes); higher = stronger binding; sequences stand for … in GC…GCGATTGACAGCGTAGAATGAAGG
[1] = test system: FXR:RXRa (NR concentration 270 nM, RXRa partner concentration 90 nM)
Procedure, shortened: (§1)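 Binding z-scores were set against random background probes. The data came from custom Agilent 4×180K protein-binding microarrays carrying double-stranded probes with 34-nt variable regions, incubated 1 h with ligand-free nuclear receptor dimers. Partner-specific antibodies detected binding, and scanned fluorescence was regression-normalized.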

[2] = test system: LXRa:RXRa (NR concentration 270 nM, RXRa partner concentration 90 nM)
Procedure, shortened: as §1

[3] = test system: LXRa homodimer (NR concentration 270 nM)
Procedure, shortened: as §1

[4] = test system: LXRb:RXRa (NR concentration 270 nM, RXRa partner concentration 90 nM)
Procedure, shortened: as §1

[5] = test system: LXRb homodimer (NR concentration 270 nM)
Procedure, shortened: as §1

[6] = test system: PPARa:RXRa (NR concentration 270 nM, RXRa partner concentration 90 nM)
Procedure, shortened: as §1

[7] = test system: PPARg:RXRa (NR concentration 180 nM, RXRa partner concentration 90 nM)
Procedure, shortened: as §1

[8] = test system: PPARg:RXRa 270nM:90nM, anti-RXR (NR concentration 270 nM, RXRa partner concentration 90 nM)
Procedure, shortened: as §1

[9] = test system: PPARg:RXRa 30nM:10nM, anti-RXR (NR concentration 30 nM, RXRa partner concentration 10 nM)
Procedure, shortened: as §1

[10] = test system: PPARg:RXRa 90nM:30nM, anti-RXR (NR concentration 90 nM, RXRa partner concentration 30 nM)
Procedure, shortened: as §1

| Sequence | PBM binding z-score [1] | PBM binding z-score [2] | PBM binding z-score [3] | PBM binding z-score [4] | PBM binding z-score [5] | PBM binding z-score [6] | PBM binding z-score [7] | PBM binding z-score [8] | PBM binding z-score [9] | PBM binding z-score [10] |
| --- | --- | --- | --- | --- | --- | --- | --- | --- | --- | --- |
| GGAATGAGGGCAAGTTGATAGCAGAGTTTGATGG | 1.28 | 0.752 | -0.149 | 0.54 | 0.0849 | 2.08 | 1.6 | 1.56 | 0.431 | 0.993 |
| CCTACTGGGCCATTCAGAAGTCATTGATCATATG | -0.391 | -0.415 | -0.186 | -0.497 | -0.171 | 0.968 | 0.302 | 0.341 | -0.166 | -0.00895 |
| ATCTCTAGGTAAAGATAGTACAGTGAATGCAAAT | 0.368 | 1.08 | 0.357 | 0.211 | 0.424 | 0.263 | 1.13 | 0.762 | 0.819 | 0.761 |
| CCGACTGGAGCATAAGGTTACCATAAGCCAGCCC | 0.0844 | 1.93 | 0.131 | 0.754 | -0.551 | 0.887 | 0.85 | 1.49 | -0.133 | 0.657 |
| GATACAGGGTCAGCTAGTGGCCAGAGTATGGAAA | 4.54 | 2.31 | -0.558 | 2.21 | -0.762 | 4.49 | 3.55 | 3.25 | 0.61 | 1.77 |
| ATATGTAGGTTACAGCCGGGTCATTCAGGCTATG | 2.26 | 3.47 | 0.993 | 2.28 | 0.202 | 4.51 | 5.97 | 5.46 | 2.52 | 4.67 |
| CCTCGGAGGACAACAGGAGGTCAGACCTGCCAGA | 0.836 | 2.12 | 2.37 | 1.52 | -0.492 | 1.96 | 0.605 | 0.0936 | -0.634 | -0.359 |
| GATACCGGGTCAAGGCCAGAGTACGCGTATTGAT | 4.87 | 2.87 | -0.172 | 2.45 | -1.08 | 5.08 | 5.25 | 4.57 | 1.31 | 3.21 |
| CCGAGTAGGTTACGGGGCATTCAGGCAACGGTGA | 0.382 | 0.612 | -0.693 | 0.593 | -0.641 | 2.14 | 2.87 | 3.66 | 1.1 | 2.95 |
| CCTAATTGGTCAGGAGGTCACACACCGGATATGA | 3.74 | 3.59 | 2.27 | 3.64 | 1.07 | 4.42 | 3.88 | 4.51 | 2.08 | 4.16 |
| CAGCCTAGGTCAGGTCCAGTATAGGAGGAACGTT | 1.07 | 0.851 | -0.352 | 0.578 | -1.03 | 1.24 | 0.465 | 0.541 | -0.0378 | 0.231 |
| CCGACTAGGGCAGAAAGGTTACCATACCATCCGG | 0.259 | 0.701 | 0.0905 | 0.925 | -0.912 | 2.11 | 1.79 | 2.27 | 0.723 | 1.86 |
| CAGCCTAGGTCATGGCCAGTATAGGAGGAACGTT | 4.47 | 3.18 | -0.187 | 1.92 | -0.552 | 3.81 | 2.34 | 2.86 | 0.578 | 1.71 |
| CCTTACGGTTCACGAGGTTATAGCACGACGAGCG | 3.45 | 3.49 | 1.87 | 2.57 | 0.189 | 3.75 | 1.96 | 2.4 | 0.593 | 1.58 |
| TCGATTAGGTTACCAATGGGGCATTCAGCTTTCT | 0.297 | 1.49 | -0.396 | 1.29 | -0.254 | 1.21 | -0.163 | 1.5 | 2.68 | 2.26 |
| TCAGACAGGTGAAGGTAACTCACGTACGCAGTCG | 0.8 | 2.26 | -0.278 | 0.983 | -0.343 | 1.2 | 0.954 | 2.09 | 3.55 | 2.75 |
| ATATGTAGGTTAAGGGTCATTCCGGTTGGTTCGC | 5.44 | 4.91 | 3.25 | 4.19 | 1.33 | 6.67 | 11.4 | 9.69 | 10.2 | 11.1 |
| CAAACTAGATCACGAAAGGTCAAAGTCGAATGAC | 5.13 | 5.95 | 5.88 | 5.7 | 2.42 | 5.61 | 4.16 | 5.04 | 2.26 | 3.98 |
| CAGCCTAGGTCAGGGCCTGTATAGGAGGAACGTT | 1.48 | 0.732 | -0.667 | 0.189 | -0.753 | 1.95 | 0.752 | 0.931 | -0.43 | 0.141 |
| ATCGAAAGGACGACGAGGTGAGTATACACCGTTT | 0.179 | -0.132 | -0.204 | -0.324 | -0.355 | -0.0942 | 1.08 | -0.0154 | 0.318 | 0.299 |
| TATACATGGTCAAAGGCCAGAGTACGAATGTCGA | 0.397 | 0.672 | 0.238 | 0.37 | 0.623 | 1.64 | 3.14 | 4.34 | 2.32 | 4.31 |
| AGAATGAGGTTAAGATAAGGGAAACAGAATACAT | 2.28 | 2.29 | 0.217 | 1.88 | 0.218 | 3.48 | 2.73 | 2.29 | 0.99 | 1.69 |
| TCTTGTAGATCATTAGAGGTTAAGAAAGTGCGCT | 1.06 | 4.79 | 1.68 | 2.27 | 0.3 | 1.77 | -0.111 | 1.81 | 2.85 | 2.33 |
| AGTAGCAGGCCAAGTTTGGGTCACTCAAACAAAG | 0.202 | -0.31 | -0.37 | 0.549 | -0.802 | 1.47 | -0.0669 | 0.42 | -0.474 | -0.201 |
